Laboratory results taken from PubChem BioAssay AID624288 (National Center for Advancing Translational Sciences (NCATS), 2012).
In all, about 340,000 compounds went through this assay and about 1,400 (0.41%) were called active. Another 4% or so got no clear call; they are omitted. The full list was thinned out, with actives kept by preference. Unmarked numbers belong to inactive results. The call rests on the fitted dose curve; cell line not stated here.

assay: qHTS for Antagonists of gsp, the Etiologic Mutation Responsible for Fibrous Dysplasia/McCune-Albright Syndrome: qHTS; details: gsp-mutant cells, cAMP HTRF, 30 min; series mostly up to 76.9 µM; activity change, negative = inhibition: at the top concentration; further: nearly all actives have a fitted effect of over 65% in size
Excerpt: McCune-Albright syndrome (MAS) is a rare disease caused by somatic mutations in Gsgsp), a widely expressed protein central in signal transduction from G-coupled protein receptors (GPCRs). The disease symptoms are diverse, owing to the fact that the patients are mosaics with varying degrees of tissue involvement. Greater than 90% of the mutations in Gs in MAS occur at the R201 position and are equally divided between R201H and R201C. The R201 residue is central in the intrinsic GTPase activity of Gs and the H and C mutations lead to loss of, or impairment of, the GTPase activity. The intrinsic GTPase activity is necessary to terminate the interaction between Gs and adenylate cyclase, and to terminate the cAMP-mediated signaling of the given GPCR pathway. Thus, these activating mutations lead to ligand-independent activation of GPCR pathways. The tissue phenotype is determined by the role of Gs in the function of a given cell, and excess Gs/cAMP signaling in that cell. For example, pituitary somatotrophs overproduce growth hormone in a growth hormone releasing hormone-independent fashion, and gigantism/acromegaly ensues. Skeletal stem cells in the bone marrow behave as if they are under constant parathyroid hormone stimulation and fail to differentiate into osteoblasts and osteocytes, and proliferate as immature osteogenic cells and lead to the marrow fibrosis of fibrous dysplasia of bone. The goal of this project is to identify molecules with inhibitory activity at gsp mutations that will not only allow for in-depth study of the underlying molecular and cellular pathophysiology, but also serve as compounds from which drugs to treat FD/MAS can be developed NIH Chemical Genomics Center [NCGC] NIH Molecular Libraries Probe Centers Network [MLPCN] MLPCN Grant: IRP-FT-DE-2011-01 Assay Submitter (PI): Michael Collins, NIDCR
1.#Seed 2000 cells/well in 6 ul DMEM 10% FBS, 1% Pen/Strep, 0.5 mg/ml G418 2.#Incubate 16-24 hr at 37C, 5% CO2, 95% humidity 3.#Aspirate leaving 1 ul residual volume 4.#Dispense 5 ul/well DPBS + 1 mM CaCl2, 0.5 mM MgCl2, 0.05% BSA, 0.005% Tween 20 5.#Aspirate leaving 2 ul residual volume 6.#Dispense 23 nl/well compounds in DMSO 7.#Dispense 1 ul/well 300 uM Ro-20174 in DMEM 10% FBS 8.#Incubate 30 min at 37C, 5% CO2, 95% humidity 9.#Dispense 1.5 ul/well HTRF reagent: cAMP-d2 in lysis buffer 10.#Dispense 1.5 ul/well HTRF reagent: anti-cAMP antibody-K in lysis buffer 11.#Incubate 30 min at room temperature 12.#Detect HTRF signal using EnVision plate reader
On the % scale 0 is the no-effect control and ±100 the full control effect; potency means the concentration at half of the fitted maximal effect.

Compound | Potency | activity change, negative = inhibition [%]
CN(C)C(=O)NC(O)C(Cl)(Cl)Cl (stereo not given) |  | 7.94
Cc1ccc(-n2c(-c3ccc([N+](=O)[O-])cc3)nc3ccccc3c2=O)cc1 |  | -12.7
COC(=O)C1=C(c2c(C)noc2C)C[C@@H]2CC[C@H]1N2C(=O)NCc1ccc2c(c1)OCO2 |  | 4.81
C=CCn1c(O)c(/C=N/N2CCOCC2)c(=O)[nH]c1=S |  | -6.96
CC1=CC(=Cc2sc3ccccc3[n+]2C)C=C(C)O1 | 44.7 µM (active) | 
CC[C@H]1CN2CCc3cc(OC)c(OC)cc3[C@@H]2C[C@@H]1C[C@H]1NCCc2cc(OC)c(OC)cc21 |  | -7.25
CC(=O)OC1C2(CC3N4C(=O)C5(CO)SSC4(CC31O)C(=O)N5C)OC(C)C(C)(C)C2=O (stereo not given) |  | 4.27
COc1ccc(-n2c(-c3ccccc3)nc3ccccc3c2=O)cc1 |  | -9.38
CCC(=O)CC(c1ccc([N+](=O)[O-])cc1)c1c(O)c2ccccc2oc1=O (stereo not given) | 31.6 µM (active) | 
COc1cc(C(c2c(O)c3ccccc3oc2=O)c2c(C)n(C)n(-c3ccccc3)c2=O)ccc1O (stereo not given) |  | 19.4
